Test results: US20140271602, “NUCLEOTIDE-SPECIFIC RECOGNITION SEQUENCES FOR DESIGNER TAL EFFECTORS” (THE BROAD INSTITUTE INC., published 2014)

Biological target: T1, TALE2-NN (CACNA1C site 2 activator) (Xanthomonas (engineered), UniProt P14727 SEQ:1-983)
T1 chain: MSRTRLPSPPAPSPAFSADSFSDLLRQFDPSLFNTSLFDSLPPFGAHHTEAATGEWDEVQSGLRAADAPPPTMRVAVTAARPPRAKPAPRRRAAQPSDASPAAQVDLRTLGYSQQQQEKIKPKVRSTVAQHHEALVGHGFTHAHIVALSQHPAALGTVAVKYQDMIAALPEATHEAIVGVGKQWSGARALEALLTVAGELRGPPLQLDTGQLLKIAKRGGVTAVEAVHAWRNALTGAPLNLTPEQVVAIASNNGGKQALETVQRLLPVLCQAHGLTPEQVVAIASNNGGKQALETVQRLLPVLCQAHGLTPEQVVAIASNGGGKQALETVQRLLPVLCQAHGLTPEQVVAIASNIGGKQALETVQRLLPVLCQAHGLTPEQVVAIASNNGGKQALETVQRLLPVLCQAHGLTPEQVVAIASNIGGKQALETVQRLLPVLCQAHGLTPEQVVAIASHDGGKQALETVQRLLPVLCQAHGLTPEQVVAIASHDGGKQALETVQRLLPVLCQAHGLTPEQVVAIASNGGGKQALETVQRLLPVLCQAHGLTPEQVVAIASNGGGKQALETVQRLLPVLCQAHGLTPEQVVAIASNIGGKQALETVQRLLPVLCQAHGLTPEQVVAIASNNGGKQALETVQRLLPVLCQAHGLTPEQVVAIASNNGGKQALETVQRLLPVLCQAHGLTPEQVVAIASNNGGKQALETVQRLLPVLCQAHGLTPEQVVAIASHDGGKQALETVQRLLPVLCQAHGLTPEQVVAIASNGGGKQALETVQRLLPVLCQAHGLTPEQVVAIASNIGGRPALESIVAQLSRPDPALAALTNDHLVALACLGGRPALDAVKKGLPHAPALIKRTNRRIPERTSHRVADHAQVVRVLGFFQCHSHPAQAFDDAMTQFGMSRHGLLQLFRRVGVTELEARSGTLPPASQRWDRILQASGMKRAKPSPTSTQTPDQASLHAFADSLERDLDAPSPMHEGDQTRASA
Experiment: cell_activity; luciferase reporter
Details: tags: VP64, 2A-GFP; dsDNA, one strand shown
Description: TALEs using NN, NK, NH, and HN as the G-targeting RVD were synthesized to target two distinct 18 bp target sites in the human CACNA1C locus. Changes in mRNA are measured using qRT-PCR as described previously. VP64, VP64 transcription activation domain. All results are collected from three independent experiments in HEK 293FT cells. Error bars indicate s.e.m.; n=3. FIG. 19(b) discloses SEQ ID NOS 63 and 62, respectively, in order of appearance.
To determine whether NH and HN are suitable replacements for NN as the G-specific RVD, specificity and activity strength of NN, NK, NH, and HN were directly compared. Two 18 bp targets within the CACNA1C locus in the human genome were chosen and four TALEs for each target were constructed, using NN, NK, NH, or HN as the G-targeting RVD (FIG. 19a). […] For each CACNA1C target site, four luciferase reporters were constructed: wild type genomic target, and wild type target with 2, 4, or all guanines mutated into adenines (FIG. 19a, G-to-A reporters), and compared the activity of each TALE using these reporters (FIG. 19a). […] Thus, focus was placed on the RVDs NN, NK, and NH in subsequent experiments to assess their usefulness in modulating transcription at endogenous human genome targets.

| Sequence | binding signal |
| --- | --- |
| TAATAGACCTTAGGGCTA | 21.8 % reduction vs wild-type site |
